# Compound activity as filed in PubChem.
# Only some compounds are listed: those with a hit (about 7.3% of all), similar ones and a draw of the others.
# NPC1 prom act: NPC1 promoter activation | 320,000 compounds, 2.4% hits | AID 485313 | Huh7 NPC1 promoter luciferase reporter, 24 h | Potency, µM (series often up to 9.22 µM), hits mostly activators; note: nearly all actives have a fitted effect of over 60% in size
#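 Huh7 cells stably carrying NPC1 promoter–luciferase, plated in Opti-MEM with 10% FBS for 2 h, were exposed to compound in DMSO for 24 h at 37 °C; luciferase reagent was added for 10 min and luminescence read.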
# ELG1 genotox: inducers of genotoxicity in HEK293T ELG1-luciferase cells | Potency, µM (titrated, usually from 46 µM), most hits filed as activators | HEK293T ELG1-luciferase reporter, luminescence, 16 h | AID 504466 | 330,000 compounds, 1.3% hits; note: nearly all actives have a fitted effect of over 60% in size
#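 16 hr compound incubation (37 °C, 5% CO2) of HEK293T cells carrying luciferase-tagged ELG1; luciferase then measured by ONE-Glo luminescence after 30 min at RT.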
# p53 reactivator: restores transcriptional activity of mutant p53; Potency, µM (titrated, usually from 92.2 µM), usual class: activators; 320,000 compounds, 0.063% hits; AID 504706; H1299 p53-A138V BP100-luciferase reporter, luminescence, 24 h; note: nearly all actives have a fitted effect of over 45% in size
#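 H1299 (p53-null), stable ts p53-A138V + BP100-Luc; 1000 cells/well, Opti-MEM/10% FBS; cpd 4 pt, 1:5; 24 h, 37 deg C, 5% CO2; detection reagent 10 min RT; luminescence.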
# SMN2 splice up: enhancers of SMN2 splice variant expression; HEK293 SMN2-luciferase splicing reporter, luminescence, 30-36 h; Potency, µM (top dose mostly 46.1 µM), hits mostly activators; 210,000 compounds, 2.8% hits; AID 1458; note: nearly all actives have a fitted effect of over 55% in size
#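 qHTS luciferase splicing reporter: luminescence rises when SMN2 exon 7 is included in transfected HEK293 cells. Compound exposure lasted 30-36 h at 37C, with 4.5 mM final sodium butyrate as control, followed by a ONE-Glo read.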
# Rab9 prom act: activates the Rab9 promoter; Potency, µM (series often up to 9.22 µM), hits mostly activators; 320,000 compounds, 2.8% hits; Huh7 Rab9 promoter-luciferase reporter, luminescence, 24 h; note: nearly all actives have a fitted effect of over 60% in size
#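 Steps: seed 1500 Huh7 Rab9-luc cells per well, rest 2 h at 37 °C; add compound in DMSO; incubate 24 h; add luciferase reagent, 10 min ambient; read luminescence.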
# FLuc counter: firefly luciferase modulation, counter-screen for miR-21 project | purified FLuc, Km substrates, luminescence inhibition | Potency, µM (highest dose often 57.5 µM), actives largely listed as inhibitors | 360,000 compounds, 6.9% hits; note: nearly all actives have a fitted effect of over 55% in size
# Target sequence (P08659 whole entry, looked up): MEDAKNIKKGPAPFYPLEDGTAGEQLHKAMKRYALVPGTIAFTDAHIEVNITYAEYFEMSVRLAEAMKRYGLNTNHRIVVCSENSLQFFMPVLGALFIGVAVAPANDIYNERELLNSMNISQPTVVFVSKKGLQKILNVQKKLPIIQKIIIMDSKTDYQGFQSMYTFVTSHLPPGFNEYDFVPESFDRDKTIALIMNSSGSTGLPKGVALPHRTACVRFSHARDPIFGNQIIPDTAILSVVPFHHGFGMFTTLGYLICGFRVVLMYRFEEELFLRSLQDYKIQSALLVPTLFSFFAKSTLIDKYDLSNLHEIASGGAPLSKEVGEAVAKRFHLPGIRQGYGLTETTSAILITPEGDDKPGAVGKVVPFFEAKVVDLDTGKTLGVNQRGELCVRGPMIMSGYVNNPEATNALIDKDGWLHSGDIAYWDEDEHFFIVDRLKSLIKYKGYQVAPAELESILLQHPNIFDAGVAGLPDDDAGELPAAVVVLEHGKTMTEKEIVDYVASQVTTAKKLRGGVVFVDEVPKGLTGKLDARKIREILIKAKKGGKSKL
#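 Purified P. pyralis luciferase (10nM final) with 10uM D-luciferin and 10uM ATP (Km levels) in 50mM Tris acetate pH 7.5, 10mM Mg acetate, 0.01% Tween-20, 0.05% BSA; qHTS 6-point titration, ~60 µM downward; luminescence read.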
# A number is an active result; – = inactive; ? = inconclusive; · = no result given; [ ] = remark or other dose. Calls come from the whole dose curve; as a rule, active = well fitted curve in the direction sought with a large enough effect; inconclusive = small, poorly fitted or top-dose-only effect, or another doubt; inactive = no such curve, though single readings can be large; an effect the other way counts as inactive or inconclusive.
SMILES,NPC1 prom act,ELG1 genotox,p53 reactivator,SMN2 splice up,Rab9 prom act,FLuc counter
Cc1cc(Cl)c2oc(C(=O)NCCC3CCCCO3)c(C)c2c1 (stereo unspecified),?,?,?,·,?,21µM
COc1ccccc1N1CCN(C(=O)CNC(=O)c2ccc(Cl)cc2Cl)CC1,–,–,–,·,–,24µM
O=C(Nc1ccc2c(c1)OCO2)c1n[nH]c(=O)c2ccccc12,2.8µM,?,–,·,3.5µM,?
COc1ccc(NC(=S)N2CCCCC2c2cccnc2)cc1 (stereo unspecified),–,–,–,·,–,17µM
CCOC(=O)COc1c(/C=N\OC)cc(Cl)cc1OC,–,–,–,–,–,–
COc1c(F)c(F)c(C(=O)O)c(Nc2ccc(C)cc2)c1F,–,–,–,–,–,–
COc1ccc(C(=O)O/N=C(\N)c2ccccc2)cc1OC,2.8µM,21µM,?,·,3.5µM,11µM
COc1ccc([C@H]2Cc3cccc(O)c3C(=O)O2)cc1O,–,–,–,·,–,–
Cn1c(=O)cc(OCC(=O)NC2CCCCC2)c2ccccc21,–,–,–,–,–,–
O=[N+]([O-])c1ccc(Nc2ccccc2)c2nonc12,–,–,–,·,–,–
O=C(Nc1cccc(-c2csc(Nc3ccc(Cl)cc3)n2)c1)c1ccccc1,–,–,?,·,–,12µM
O=C(COc1ccc(Br)cc1Br)NC(=S)Nc1cccc(CO)c1,0.35µM,7.3µM,?,18µM,0.45µM,3.8µM
COc1cccc(NC(=O)c2ccc[n+](C)c2)c1,–,–,–,·,–,–
Cc1cc(S(=O)(=O)NCCCN2CCOCC2)ccc1Br,–,–,–,·,–,–
Cc1cc(NC(=O)CSc2ccc(-c3ccc4c(c3)OCO4)nn2)no1,–,?,–,–,–,12µM
CCCCN(C(=O)C1CCC(CNS(=O)(=O)c2cccc3nsnc23)CC1)c1ccccc1 (stereo unspecified),·,·,·,–,·,–
COc1ccccc1C(=O)Nc1nc2cc3c(cc2s1)OCO3,1.78µM,?,–,·,1.58µM,0.536µM
CC(=O)Nc1ncc(Cc2cccc(Cl)c2Cl)s1,–,–,–,–,–,–
CCOC(=O)c1[nH]c2cc(OC)c(OC)cc2c1NC(=O)CN1CCN(C)CC1,–,21µM,–,·,–,–
Cc1ccc(C(=O)O/N=C2\CCSc3ccc(C)cc32)cc1,–,?,–,–,–,7.6µM
COc1ccccc1/C=C/C=N/NC(=O)c1ccncc1,–,–,–,–,–,?
O=C(NC1CCCCCC1)c1ccc(CN2CCOCC2)cc1,3.2µM,?,?,?,3.5µM,17µM
Cc1ccc(C=NNC(=O)c2cc(-c3cccnc3)nc3ccccc23)o1,·,–,–,·,·,·
O=C(Nc1cccc(F)c1)c1ccc(-c2ccccc2C(F)(F)F)o1,–,–,?,–,–,?
COC(CNC(=O)c1ccc2c3c(onc13)-c1ccccc1C2=O)OC,?,?,–,·,?,15µM
SMILES,NPC1 prom act,ELG1 genotox,p53 reactivator,SMN2 splice up,Rab9 prom act,FLuc counter
CC1CCC(NC(=O)Cn2cc3c(n2)CCCC3)CC1 (stereo unspecified),?,7.31µM,?,–,?,?
O=C(CNC(=O)c1ccc(Cl)cc1Cl)OCC(=O)N1CCCC1,–,–,–,·,–,–
CN1CCN(c2ccc(C(=O)c3ccc(F)cc3)cc2)CC1,?,13µM,?,?,3.16µM,10.7µM
CCC(=O)Nc1ccc(OC)cc1OC,–,–,–,–,–,–
COc1cc2cc3c4cc(OC)c(OC)cc4cc[n+]3c(C)c2cc1OC,·,·,·,–,·,·
O=C(N/N=C/c1ccc[nH]1)c1ccc2c(c1)OCO2,–,?,–,?,–,13µM
CCOC(=O)c1ccc(-c2ccc(CO)o2)cc1,1.12µM,?,–,7.94µM,1.58µM,10.7µM
CC(=C/c1ccccc1)/C=N/NC(=O)c1cccs1,1.4µM,1.8µM,?,·,1µM,0.95µM
CCN(CC)C(=O)CSc1nnc(SC(C)C(=O)NC2CC2)s1 (stereo unspecified),·,–,–,·,·,·
Cc1cccc(/C(N)=N/OC(=O)COc2ccc(Cl)c(C)c2)c1,–,–,–,–,–,–
Cc1ccc(SCC(=O)N2CCOCC2)cc1,–,?,?,11.2µM,?,?
COc1ccc(C(=O)N2CCC[C@@]3(CCN(C)C3)C2)cc1,·,·,·,–,·,·
Cc1cccc(NC(=O)c2ccc(S(=O)(=O)N3CCOCC3)cc2)n1,–,–,–,–,–,–
O=[N+]([O-])c1ccc(O)c(/C=N/n2cnc3ccccc32)c1,–,–,–,–,–,27µM
Cc1cccc(NC(=O)C2=C(O)c3ccccc3N(C)S2(=O)=O)c1,–,–,–,–,–,16.9µM
COc1ccccc1CCc1nnc(CCC(=O)N(C)Cc2cccc3cnccc23)o1,4µM,–,–,·,2.8µM,12µM
CCn1nc(C(=O)NC2=NCCS2)c2ccccc2c1=O,–,–,–,–,–,–
Cc1nc2nc(CSc3ccc(Cl)cc3)cc(=O)n2[nH]1,–,–,–,–,–,?
CCN(c1ccc(NC(=O)COC(=O)c2ccc(C)c(S(=O)(=O)N3CCOCC3)c2)cc1)C(C)C,·,·,·,–,·,16.9µM
Cc1cc(C)nc(N/N=C/c2cccc3ccccc23)n1,–,–,–,–,–,12µM
CN1/C(=C\C(=O)c2cccs2)C(C)(C)c2ccccc21,–,–,–,–,–,?
Cc1occc1C(=O)Nc1ccccc1C(=O)O,–,?,–,–,–,27µM
COc1ccc(S(N)(=O)=O)cc1C(N)=O,–,–,–,–,–,–
CCN(CC)C(=O)c1sc2c(c1C)c(=O)n(-c1ccc(C)c(C)c1)c(=O)n2CC(=O)Nc1ccc(OC)cc1OC,·,·,·,·,·,–
O=C(/C=C\Nc1ccc2c(c1)OCO2)c1ccccn1,?,?,–,–,?,0.076µM
SMILES,NPC1 prom act,ELG1 genotox,p53 reactivator,SMN2 splice up,Rab9 prom act,FLuc counter
O=C(Nc1ccc(N2CCN(C(=O)c3cccs3)CC2)c(Cl)c1)c1cccnc1,–,–,–,–,–,–
COc1ccc(C(=O)Nc2cc(OC)nc(OC)n2)cc1,2.2µM,?,?,7.9µM,0.79µM,4.3µM
O=C(COc1ccc(Br)cc1Br)NC(=S)N1CCCc2ccccc21,–,23µM,–,–,–,17µM
Cc1cc(NC(=O)c2ccccc2F)cc(C)c1OCC(=O)N1CCOCC1,–,–,–,·,–,9.53µM
O=C(NNC(=O)c1ccccc1O)c1ccco1,?,?,–,?,?,19µM
COc1cccc(/C=N/Nc2ccc([N+](=O)[O-])cc2)c1O,?,?,?,·,–,2.4µM
Cc1ccc(S(=O)(=O)N2CCOCC2)cc1NC(=O)COC(=O)CCOc1ccc(C(C)(C)C)cc1,–,–,–,·,–,3.8µM
COc1ccc(C(=O)Nc2ccc(-c3n[nH]c(=S)o3)cc2)cc1OC,–,–,–,·,–,?
